Laboratory results: PubChem BioAssay AID1159569 (Broad Institute, 2015)
Entries with a potency or affinity are not part of this list. Results filed as inconclusive are left out. Active and inactive are the calls of the source. The rule behind the calls is not given here.

Experiment: HepG2 cell cytotoxicity, dose response, cytotoxicity control, plate reader, dry powder samples (AID 1159569)

| SMILES | outcome |
| --- | --- |
| C/C=C/c1ccccc1[C@H]1[C@@H](C#N)N(C(=O)NC2CCCC2)[C@H]1CO | inactive |
| C[C@@H]1CN([C@@H](C)CO)C(=O)Cc2cc(NC(=O)Nc3ccc4c(c3)OCO4)ccc2O[C@@H]1CN(C)CC1CC1 | inactive |
| C[C@@H]1CN([C@@H](C)CO)C(=O)c2cccc(NC(=O)c3cnccn3)c2O[C@@H]1CN(C)Cc1ccc(-c2ccccc2)cc1 | inactive |
| CCCNC(=O)c1cc2c(c(-c3cccc(-c4cc5ccccc5o4)c3)n1)[C@H](CCO)N(C(=O)NC(C)C)C2 | inactive |
| CO[C@@H]1CN(C)C(=O)c2ccc(NC(=O)Nc3ccccc3F)cc2OC[C@@H](C)N(CCC(F)(F)F)C[C@H]1C | inactive |
| C[C@@H]1CN([C@H](C)CO)S(=O)(=O)c2ccc(C#Cc3ccccc3F)cc2O[C@H]1CN(C)C(=O)c1ccc2c(c1)OCO2 | inactive |
| C[C@H](CO)N1C[C@H](C)[C@H](CN(C)CC2CC2)Oc2ccc(NC(=O)Nc3ccccc3)cc2CC1=O | inactive |
| O=C(c1ccccc1F)N1CC(=O)N2[C@H](CO)[C@H](c3ccc(-c4cccnc4)cc3)[C@H]2C1 | inactive |
| CCc1csc(N2[C@H](C#N)[C@H](c3ccccc3-c3ccc(F)cc3)[C@H]2CO)n1 | inactive |
| C[C@@H]1CN([C@@H](C)CO)S(=O)(=O)c2ccc(C#CC3CCCC3)cc2O[C@H]1CN(C)C(=O)Cc1ccncc1 | inactive |
| O=C(Nc1ccccc1)N1CCCCN2[C@@H](CO)[C@H](c3ccc(C#Cc4cccnc4)cc3)[C@@H]2C1 | inactive |
| C[C@@H]1CN([C@@H](C)CO)C(=O)c2cccc(NC(=O)Nc3ccc4c(c3)OCO4)c2O[C@@H]1CN(C)C(=O)Nc1ccc2c(c1)OCO2 | inactive |
| COc1ccc(-c2ccccc2[C@H]2[C@@H](C#N)N(C(=O)C3CCCC3)[C@@H]2CO)cc1 | inactive |
| CCCC(=O)N1CC2(C1)CN(S(=O)(=O)c1ccc(C)cc1)[C@@H](CO)c1[nH]c3cc(OC)ccc3c12 | inactive |
| COc1ccc(NC(=O)N2CC3(C2)CN(C(=O)C2CCC2)[C@H](CO)c2c3c3ccc(OC)cc3n2C)cc1 | inactive |
| COc1ccccc1S(=O)(=O)N(C)C[C@H]1Oc2cc(/C=C/c3ccccc3)ccc2S(=O)(=O)N([C@H](C)CO)C[C@@H]1C | inactive |
| COc1ccc(C#Cc2ccc3c(c2)[C@H]2[C@H](CCN2C(=O)C2CCCC2)[C@@H](CO)N3)cc1 | inactive |
| C[C@H](CO)N1C[C@H](C)[C@H](CN(C)S(=O)(=O)c2ccc(C#N)cc2)OCc2ccccc2-c2c(n(C)c3ccccc23)C1=O | inactive |
| Cc1ccccc1-c1ccccc1[C@H]1[C@@H](C#N)N(C(=O)c2ccccc2)[C@@H]1CO | inactive |
| O=C(Nc1ccccc1F)N1CCCCN2[C@H](CO)[C@H](c3ccc(C#Cc4cccnc4)cc3)[C@@H]2C1 | inactive |
| COc1ccc(NC(=O)N2CCCCN3[C@@H](CO)[C@H](c4ccc(C#Cc5ccccn5)cc4)[C@@H]3C2)cc1 | inactive |

| SMILES | outcome |
| --- | --- |
| C[C@@H](NC(=O)C[C@H]1C[C@@H]2c3cc(NS(=O)(=O)c4ccc(F)cc4)ccc3O[C@@H]2[C@H](CO)O1)c1ccccc1 | inactive |
| O=C(c1ccncc1)N1CC(=O)N2[C@H](C1)[C@@H](c1ccc(-c3cccnc3)cc1)[C@@H]2CO | inactive |
| COc1cccc(C#Cc2ccc([C@H]3[C@@H](CO)N(C(=O)c4ccccn4)[C@H]3C#N)cc2)c1 | inactive |
| Cc1ccc(S(=O)(=O)N(C)C[C@H]2OCc3ccccc3-c3c(n(C)c4ccccc34)C(=O)N([C@H](C)CO)C[C@@H]2C)cc1 | inactive |
| COc1ccc2c3c(n(C)c2c1)[C@@H](CO)N(C(=O)C1CC1)CC31CN(C(=O)Nc2cccc(F)c2)C1 | inactive |
| COc1ccccc1S(=O)(=O)N(C)C[C@H]1OCc2ccccc2-c2c(n(C)c3ccccc23)C(=O)N([C@@H](C)CO)C[C@@H]1C | inactive |
| COc1ccccc1S(=O)(=O)N(C)C[C@@H]1OCc2ccccc2-c2c(n(C)c3ccccc23)C(=O)N([C@@H](C)CO)C[C@@H]1C | inactive |
| CO[C@@H]1CN(C)C(=O)c2ccc(NC(=O)Nc3ccccc3F)cc2OC[C@@H](C)N(Cc2ccccc2F)C[C@H]1C | inactive |
| COc1cccc(-c2cccc(-c3nc(C(=O)NCc4ccc(Oc5ccccc5)cc4)cc4c3[C@@H](CCO)N(S(=O)C(C)(C)C)C4)c2)c1 (stereo partly specified) | inactive |
| CCCC(=O)Nc1ccc2c(c1)OC[C@@H](C)N(Cc1ccccc1F)C[C@@H](C)[C@H](OC)CN(C)C2=O | inactive |
| COc1ccc(C#Cc2cnc3c(c2)C(=O)N([C@H](C)CO)C[C@H](C)[C@H](CN(C)S(=O)(=O)c2cccc(F)c2)O3)cc1OC | inactive |
| OC[C@H]1CC[C@@H]2O[C@H](CCc3ccc(C#CCc4ccccc4)cc3)[C@H](n3cc(-c4ccccc4)nn3)C[C@@H]2O1 | inactive |
| COc1ccc(-c2ccc([C@H]3[C@H](C#N)N(C(=O)c4cccc(F)c4)[C@H]3CO)cc2)cc1 | inactive |
| O=C(Nc1ccccc1)N1CCCCN2[C@H](CO)[C@H](c3ccc(C#Cc4cccnc4)cc3)[C@@H]2C1 | inactive |
| C[C@H]1CN([C@@H](C)CO)C(=O)c2cc(NC(=O)Nc3ccc(C(F)(F)F)cc3)ccc2O[C@@H]1CN(C)C(=O)Nc1cccc2ccccc12 | inactive |
| C/C=C/c1ccc2c(c1)[C@H]1[C@H](CCN1S(=O)(=O)c1ccccc1C)[C@@H](CO)N2 | inactive |
| Cc1ccc(S(=O)(=O)N(C)C[C@H]2OCc3ccccc3-c3c(n(C)c4ccccc34)C(=O)N([C@@H](C)CO)C[C@@H]2C)cc1 | inactive |
| COc1ccc2c3c(n(C)c2c1)[C@@H](CO)N(C(=O)c1ccc(F)cc1)CC31CN(C(=O)Nc2ccc(F)cc2)C1 | inactive |
| C[C@@H]1CN([C@H](C)CO)C(=O)c2cc(NC(=O)Nc3ccc(C(F)(F)F)cc3)ccc2O[C@H]1CN(C)C(=O)Nc1cccc2ccccc12 | inactive |
| O=C(c1ccccc1F)N1CC(=O)N2[C@H](C1)[C@@H](c1ccc(-c3cccnc3)cc1)[C@@H]2CO | inactive |
| CN1c2ccc(C#Cc3cccnc3)cc2[C@H]2[C@H](CCN2S(=O)(=O)c2ccc(F)cc2)[C@H]1CO | inactive |

| SMILES | outcome |
| --- | --- |
| COc1ccc(C#Cc2ccc3c(c2)O[C@@H](CN(C)C(=O)Nc2cccc(OC)c2)[C@@H](C)CN([C@H](C)CO)S3(=O)=O)cc1 | inactive |
| C[C@H](CO)N1C[C@H](C)[C@@H](CN(C)C(=O)Nc2cccc3ccccc23)Oc2ccc(NC(=O)Cc3cn(C)c4ccccc34)cc2C1=O | inactive |
| COc1ccccc1NC(=O)Nc1ccc2c(c1)OC[C@@H](C)N(Cc1ccccc1Cl)C[C@@H](C)[C@H](OC)CN(C)C2=O | inactive |
| O=C(C1CCCC1)N1CC2(C1)[C@@H](c1ccccc1)[C@H](CO)N2Cc1ccc(Cl)cc1 | inactive |
| C[C@H](CO)N1C[C@H](C)[C@@H](CN(C)C(=O)Nc2ccc(-c3ccccc3)cc2)OCc2ccccc2-c2c(n(C)c3ccccc23)C1=O | inactive |
| C[C@@H]1CN([C@@H](C)CO)C(=O)c2cccc(NC(=O)c3nc4ccccc4s3)c2O[C@H]1CN(C)C(=O)Nc1ccc2c(c1)OCO2 | inactive |
| C[C@H]1CN([C@@H](C)CO)C(=O)c2c(c3ccccc3n2C)-c2ccccc2CO[C@@H]1CN(C)S(=O)(=O)c1ccc(F)cc1 | inactive |
| COc1ccc(C#Cc2ccc3c(c2)O[C@H](CN(C)C(=O)Nc2cccc(OC)c2)[C@H](C)CN([C@@H](C)CO)S3(=O)=O)cc1 | inactive |
| O=C(NC[C@@H]1CC[C@H]2[C@H](CN2Cc2cc(-c3ccccc3)on2)O1)c1ccc2c(c1)OCO2 | inactive |
| CCCNC(=O)Nc1ccc2c(c1)OC[C@@H](C)N(Cc1ccccc1)C[C@@H](C)[C@H](OC)CN(C)C2=O | inactive |
| O=C(Nc1ccccc1F)N1CCCCN2[C@@H](CO)[C@H](c3ccc(C#Cc4cccnc4)cc3)[C@@H]2C1 | inactive |
| COc1ccc2c3c(n(C)c2c1)[C@@H](CO)N(C(=O)C1CCCC1)CC31CN(C(=O)Nc2cccc(F)c2)C1 | inactive |
| COc1ccc(-c2ccccc2[C@H]2[C@@H](C#N)N(C(=O)NC(C)C)[C@H]2CO)cc1 | inactive |
| COCC#Cc1ccc(CC[C@H]2O[C@H]3CC[C@H](CO)O[C@H]3C[C@@H]2n2cc(C3CC3)nn2)cc1 | inactive |
| COc1cccc(S(=O)(=O)N(C)C[C@@H]2OCc3ccccc3-c3c(n(C)c4ccccc34)C(=O)N([C@H](C)CO)C[C@@H]2C)c1 | inactive |
| CO[C@@H]1CN(C)C(=O)c2ccc(NC(=O)c3ccc4c(c3)OCO4)cc2OC[C@@H](C)N(Cc2ccc3c(c2)OCO3)C[C@H]1C | inactive |
| C[C@@H]1CN([C@H](C)CO)C(=O)c2cc(/C=C/c3ccccc3)cnc2O[C@H]1CN(C)C(=O)NC1CCCCC1 | inactive |
| COc1cccc(C#Cc2ccc([C@H]3[C@@H](CO)N(C(=O)C4CCC4)[C@H]3C#N)cc2)c1 | inactive |
| COc1ccc(C#Cc2ccc3c(c2)O[C@@H](CN(C)S(=O)(=O)c2ccccc2F)[C@@H](C)CN([C@@H](C)CO)S3(=O)=O)cc1 | inactive |
